# Reference: ChEMBL document CHEMBL3988442, “University of Dundee, Small-Polar-MMV Screening Library” (2021)
# Biological target: T1, Aspartate--tRNA(Asp/Asn) ligase (Mycobacterium tuberculosis (strain ATCC 25618 / H37Rv)) (UniProt P9WFW3); note: in the data most compounds retested in dose-response had high values
# T1 sequence (whole entry): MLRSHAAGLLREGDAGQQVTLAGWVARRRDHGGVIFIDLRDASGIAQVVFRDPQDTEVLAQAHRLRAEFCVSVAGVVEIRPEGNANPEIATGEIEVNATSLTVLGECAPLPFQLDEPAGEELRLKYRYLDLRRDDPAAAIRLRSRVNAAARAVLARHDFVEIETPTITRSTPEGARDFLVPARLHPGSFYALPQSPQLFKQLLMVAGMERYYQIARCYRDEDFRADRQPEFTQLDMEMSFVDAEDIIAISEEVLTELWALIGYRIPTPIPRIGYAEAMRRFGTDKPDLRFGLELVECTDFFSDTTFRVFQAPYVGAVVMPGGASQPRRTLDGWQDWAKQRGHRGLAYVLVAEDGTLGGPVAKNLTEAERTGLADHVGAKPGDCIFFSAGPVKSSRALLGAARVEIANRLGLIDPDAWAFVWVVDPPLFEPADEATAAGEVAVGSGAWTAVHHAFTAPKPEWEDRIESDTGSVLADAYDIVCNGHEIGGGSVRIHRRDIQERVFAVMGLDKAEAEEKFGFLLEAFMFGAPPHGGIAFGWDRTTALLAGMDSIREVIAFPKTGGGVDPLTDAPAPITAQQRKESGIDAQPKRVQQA
# Experiment: Assay for Asp RNA synthetase-1 from Mycobacterium tuberculosis
# Type: functional
# Design: scale not given: direction of the effect not stated beside the values
# Details: 30 µM
row,Structure (SMILES),Percent Effect
1,OCCn1cc(CN2CCN(CCOCC(F)(F)F)CC2)cn1,-3.85%
2,CC(=O)N1CC(=O)N(c2ccccc2)CC12CCN(Cc1nccs1)C2 (stereo not given),7.34%
3,O=C(c1ccc(F)c(Cl)c1)N1C[C@@H]2CC[C@H](C1)N(Cc1ccccc1)C2,4.06%
4,Cc1nnc(Nc2cccc(C3CCN(CCO)CC3)n2)s1,-2.1%
5,CN(CCCC#N)C1CCCN(Cc2noc(C3CC3)n2)C1 (stereo not given),-2.54%
6,COc1cccc(CNC(=O)CC2CSc3ncc(C)c(=O)n32)c1 (stereo not given),1.5%
7,O=C(CN1CCCC(Cn2cncn2)C1)NCCOc1ccccc1 (stereo not given),-2.48%
8,CN(Cc1ccsc1)C(=O)c1cccc(F)c1,-5.62%
9,CCOCCOc1ccccc1C(=O)N1CCCC(c2ncc[nH]2)C1 (stereo not given),7.07%
10,CC(C)(C)c1n[nH]c(C2CN(C(=O)c3ccsc3)CCO2)n1 (stereo not given),-2.97%
11,COc1ccc(CN2CCN(C(C)c3nc(C4CC4)no3)CC2)cc1 (stereo not given),-3.61%
12,Cn1cc(CN2CCc3c(nc(-c4ccccn4)[nH]c3=O)C2)cn1,-3.63%
13,CCCc1nnsc1C(=O)NCC1CCN(c2ccccn2)CC1,-7.59%
14,CN(c1ccc(C(=O)NCCCN2CCOCC2)c(Cl)c1)S(C)(=O)=O,-4.13%
15,COCCN1CCCC1c1nccnc1Nc1nc(C)cs1 (stereo not given),-3.52%
16,Cc1ccc(NC(=O)c2n[nH]c(-n3cnnc3)n2)cc1C,4.15%
17,COCCN1CCN(C(=O)C2CC=CC2)Cc2cccnc21,-1.63%
18,O=C(NCC1CCOCC1)[C@H]1C[C@@H]2CCN(Cc3ccncc3)C[C@@H]2O1,2.48%
19,CCN1C(=O)C2(CCOCC2)c2cc(NC(=O)c3ccco3)ccc21,-3.45%
20,O=C(Nc1nccs1)N1CCCC(N2CCNC2=O)C1 (stereo not given),0.977%

row,Structure (SMILES),Percent Effect
1,CCOc1ccc(Cl)c(C(=O)N2CCN(c3cnccn3)CC2)n1,-1.79%
2,Cc1cccc(-c2noc(CN3CCCC(Cn4cncn4)C3)n2)c1 (stereo not given),-2.23%
3,O=C(c1cc(Cl)c2c(c1)OCCO2)N1CCCC(n2cncn2)C1 (stereo not given),-7.78%
4,Cn1cc(CN2CC[C@@H]3[C@@H](CCC(=O)N3CCc3c[nH]cn3)C2)cn1,-1.44%
5,O=C(C1CCOC1)N1CCc2ncc(CNc3ccccn3)n2CC1 (stereo not given),-0.229%
6,O=S1(=O)CCN(Cc2cccnc2)[C@H]2CCN(c3ncccn3)CC[C@H]21,1.96%
7,COc1ncc(CN2CC[C@@](C)(O)[C@H](Oc3cccc(F)c3)C2)cn1,6.63%
8,O=C(CN1CCCC1Cn1cccn1)NC1CCOCC1 (stereo not given),-1.71%
9,O=S(=O)(C1CC1)N1CC[C@]2(C[C@@H](Oc3ccccn3)CO2)C1,-1.12%
10,CS(=O)(=O)NC[C@]12COC[C@H]1CN(C(=O)C1CCCCC1)C2,7.93%
11,Cc1cccc(C2(CNC(=O)CCN3C(=O)CCC3=O)CCCC2)c1,-4.05%
12,CC(C)C(Sc1nnnn1-c1ccccc1)C(=O)NCc1cccnc1 (stereo not given),1.64%
13,COC(=O)C(C)(C)NC(=O)C1CC(=O)N(C)C1 (stereo not given),-1.62%
14,Cc1ccc(S(=O)(=O)Nc2ccc(=O)n(C)c2)cc1,26.8%
15,Cn1cc(NC(=O)N2CCC(NS(C)(=O)=O)CC2)ccc1=O,57.4%
16,N#Cc1ccccc1CN1C[C@@H]2CC[C@H](C1)N(Cc1cscn1)C2=O,-3.02%
17,Cc1nn(C)c(N(C)C)c1CNC1CCc2c(F)cccc21 (stereo not given),-3.35%
18,CC(C)c1nn(C)c(N(C)C)c1CNCc1cccc(CN(C)C)c1,2.36%
19,CN1CC(=O)N(c2cccnc2)CC12CCN(C(=O)c1cccnc1)C2 (stereo not given),4.16%
20,Cc1ccccc1CC1(CO)CCCN(c2ncccc2C#N)C1 (stereo not given),3.07%

# Biological target: Shiga toxin 2 (Escherichia coli O157:H7) (UniProt P09385+P09386)
# Experiment: E. coli 0.157:H7 Shiga Toxin SOP - stx2 screening assay
# Type: functional
# Design: scale not given: direction of the effect not stated beside the values
# Details: 30 µM
row,Structure (SMILES),Percent Effect
1,OCCn1cc(CN2CCN(CCOCC(F)(F)F)CC2)cn1,27.3%
2,CC(=O)N1CC(=O)N(c2ccccc2)CC12CCN(Cc1nccs1)C2 (stereo not given),-17.5%
3,O=C(c1ccc(F)c(Cl)c1)N1C[C@@H]2CC[C@H](C1)N(Cc1ccccc1)C2,-25.3%
4,Cc1nnc(Nc2cccc(C3CCN(CCO)CC3)n2)s1,2.64%
5,CN(CCCC#N)C1CCCN(Cc2noc(C3CC3)n2)C1 (stereo not given),7.14%
6,COc1cccc(CNC(=O)CC2CSc3ncc(C)c(=O)n32)c1 (stereo not given),6.98%
7,O=C(CN1CCCC(Cn2cncn2)C1)NCCOc1ccccc1 (stereo not given),-0.612%
8,CN(Cc1ccsc1)C(=O)c1cccc(F)c1,-0.747%
9,CCOCCOc1ccccc1C(=O)N1CCCC(c2ncc[nH]2)C1 (stereo not given),-32.6%
10,CC(C)(C)c1n[nH]c(C2CN(C(=O)c3ccsc3)CCO2)n1 (stereo not given),7.5%
11,COc1ccc(CN2CCN(C(C)c3nc(C4CC4)no3)CC2)cc1 (stereo not given),0.241%
12,Cn1cc(CN2CCc3c(nc(-c4ccccn4)[nH]c3=O)C2)cn1,-0.78%
13,CCCc1nnsc1C(=O)NCC1CCN(c2ccccn2)CC1,-0.668%
14,CN(c1ccc(C(=O)NCCCN2CCOCC2)c(Cl)c1)S(C)(=O)=O,-32.5%
15,COCCN1CCCC1c1nccnc1Nc1nc(C)cs1 (stereo not given),0.955%
16,Cc1ccc(NC(=O)c2n[nH]c(-n3cnnc3)n2)cc1C,-18.5%
17,COCCN1CCN(C(=O)C2CC=CC2)Cc2cccnc21,-23.9%
18,O=C(NCC1CCOCC1)[C@H]1C[C@@H]2CCN(Cc3ccncc3)C[C@@H]2O1,-19.5%
19,CCN1C(=O)C2(CCOCC2)c2cc(NC(=O)c3ccco3)ccc21,-26.8%
20,O=C(Nc1nccs1)N1CCCC(N2CCNC2=O)C1 (stereo not given),-10.1%

row,Structure (SMILES),Percent Effect
1,CCOc1ccc(Cl)c(C(=O)N2CCN(c3cnccn3)CC2)n1,-46.8%
2,Cc1cccc(-c2noc(CN3CCCC(Cn4cncn4)C3)n2)c1 (stereo not given),-1.3%
3,O=C(c1cc(Cl)c2c(c1)OCCO2)N1CCCC(n2cncn2)C1 (stereo not given),10.4%
4,Cn1cc(CN2CC[C@@H]3[C@@H](CCC(=O)N3CCc3c[nH]cn3)C2)cn1,-37.6%
5,O=C(C1CCOC1)N1CCc2ncc(CNc3ccccn3)n2CC1 (stereo not given),-21.5%
6,O=S1(=O)CCN(Cc2cccnc2)[C@H]2CCN(c3ncccn3)CC[C@H]21,-36.2%
7,COc1ncc(CN2CC[C@@](C)(O)[C@H](Oc3cccc(F)c3)C2)cn1,13%
8,O=C(CN1CCCC1Cn1cccn1)NC1CCOCC1 (stereo not given),13.3%
9,O=S(=O)(C1CC1)N1CC[C@]2(C[C@@H](Oc3ccccn3)CO2)C1,-6.89%
10,CS(=O)(=O)NC[C@]12COC[C@H]1CN(C(=O)C1CCCCC1)C2,-3.53%
11,Cc1cccc(C2(CNC(=O)CCN3C(=O)CCC3=O)CCCC2)c1,9.87%
12,CC(C)C(Sc1nnnn1-c1ccccc1)C(=O)NCc1cccnc1 (stereo not given),8.76%
13,COC(=O)C(C)(C)NC(=O)C1CC(=O)N(C)C1 (stereo not given),-22.5%
14,Cc1ccc(S(=O)(=O)Nc2ccc(=O)n(C)c2)cc1,-7.78%
15,Cn1cc(NC(=O)N2CCC(NS(C)(=O)=O)CC2)ccc1=O,-31.1%
16,N#Cc1ccccc1CN1C[C@@H]2CC[C@H](C1)N(Cc1cscn1)C2=O,3.66%
17,Cc1nn(C)c(N(C)C)c1CNC1CCc2c(F)cccc21 (stereo not given),33.1%
18,CC(C)c1nn(C)c(N(C)C)c1CNCc1cccc(CN(C)C)c1,31.8%
19,CN1CC(=O)N(c2cccnc2)CC12CCN(C(=O)c1cccnc1)C2 (stereo not given),-12%
20,Cc1ccccc1CC1(CO)CCCN(c2ncccc2C#N)C1 (stereo not given),-4.79%
